Compound in this assay: Cc1cc(ccc1-c1ccccc1)C(=O)N1CCCN(CC1)C(=O)CCl [compound 10]
Put plainly: probe-labelled cysteine peptide fold change vs DMSO (competition) (log2 fold change); higher = less target engagement (more negative = stronger competition). As to conditions: THP-1, incubation time: 4 h.

About 21,000 targets were measured; listed, in parts, are those with the largest changes and a random draw of the rest.
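Also: competitive profiling in live THP-1 cells: cysteine peptides tagged with an iodoacetamide desthiobiotin (IA-DTB) probe, intensity after compound treatment relative to DMSO-treated cells.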

UniProt Q8IZL8, sequence (Q8IZL8 whole entry, looked up): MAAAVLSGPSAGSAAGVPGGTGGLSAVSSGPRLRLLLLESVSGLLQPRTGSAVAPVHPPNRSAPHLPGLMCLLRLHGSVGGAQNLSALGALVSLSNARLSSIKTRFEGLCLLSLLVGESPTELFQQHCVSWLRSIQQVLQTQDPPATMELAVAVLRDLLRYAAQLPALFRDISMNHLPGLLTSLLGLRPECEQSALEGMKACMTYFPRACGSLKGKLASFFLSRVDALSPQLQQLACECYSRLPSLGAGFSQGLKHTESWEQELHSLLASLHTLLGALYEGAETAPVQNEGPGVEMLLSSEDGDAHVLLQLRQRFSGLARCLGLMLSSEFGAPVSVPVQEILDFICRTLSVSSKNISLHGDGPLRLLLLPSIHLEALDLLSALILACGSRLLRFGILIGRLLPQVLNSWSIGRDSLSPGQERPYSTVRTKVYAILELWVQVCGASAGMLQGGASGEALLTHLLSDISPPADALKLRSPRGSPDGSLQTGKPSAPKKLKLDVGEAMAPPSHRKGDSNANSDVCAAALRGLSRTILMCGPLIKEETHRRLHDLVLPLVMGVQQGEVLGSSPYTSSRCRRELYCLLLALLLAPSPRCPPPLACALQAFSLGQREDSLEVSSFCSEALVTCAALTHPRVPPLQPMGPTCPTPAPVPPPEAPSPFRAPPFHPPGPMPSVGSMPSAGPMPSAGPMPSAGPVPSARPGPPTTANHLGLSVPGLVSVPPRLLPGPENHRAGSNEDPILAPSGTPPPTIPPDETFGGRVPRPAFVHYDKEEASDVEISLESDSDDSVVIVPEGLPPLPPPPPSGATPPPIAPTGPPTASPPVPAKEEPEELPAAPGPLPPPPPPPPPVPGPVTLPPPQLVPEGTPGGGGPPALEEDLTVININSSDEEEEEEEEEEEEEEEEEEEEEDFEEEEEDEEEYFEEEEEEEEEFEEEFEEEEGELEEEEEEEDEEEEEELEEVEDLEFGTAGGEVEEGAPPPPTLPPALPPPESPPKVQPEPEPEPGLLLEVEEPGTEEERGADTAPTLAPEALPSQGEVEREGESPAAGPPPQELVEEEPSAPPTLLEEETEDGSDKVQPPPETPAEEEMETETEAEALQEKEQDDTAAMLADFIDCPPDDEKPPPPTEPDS
UniProt P05165, sequence (P05165 whole entry, looked up): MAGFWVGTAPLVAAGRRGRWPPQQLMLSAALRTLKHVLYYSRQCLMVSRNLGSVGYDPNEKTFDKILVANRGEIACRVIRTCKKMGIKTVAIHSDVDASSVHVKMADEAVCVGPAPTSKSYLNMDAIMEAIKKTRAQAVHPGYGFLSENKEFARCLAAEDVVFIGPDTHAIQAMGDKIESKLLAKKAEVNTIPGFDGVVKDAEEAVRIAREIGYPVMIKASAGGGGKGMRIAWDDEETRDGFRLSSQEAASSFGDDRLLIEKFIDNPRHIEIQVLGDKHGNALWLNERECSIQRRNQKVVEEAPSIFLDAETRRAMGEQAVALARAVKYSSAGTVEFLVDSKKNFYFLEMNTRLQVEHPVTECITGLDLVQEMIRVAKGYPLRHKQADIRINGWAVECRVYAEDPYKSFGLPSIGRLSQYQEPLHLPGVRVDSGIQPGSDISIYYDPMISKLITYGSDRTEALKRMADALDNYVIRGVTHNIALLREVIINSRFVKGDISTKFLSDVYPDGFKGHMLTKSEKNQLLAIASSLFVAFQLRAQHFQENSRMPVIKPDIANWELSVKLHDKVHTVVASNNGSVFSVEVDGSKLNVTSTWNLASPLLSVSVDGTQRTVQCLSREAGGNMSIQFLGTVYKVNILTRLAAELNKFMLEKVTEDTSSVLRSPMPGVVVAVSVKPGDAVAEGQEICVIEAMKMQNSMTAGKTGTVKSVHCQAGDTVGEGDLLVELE
UniProt Q8IYS1, sequence (Q8IYS1 whole entry, looked up): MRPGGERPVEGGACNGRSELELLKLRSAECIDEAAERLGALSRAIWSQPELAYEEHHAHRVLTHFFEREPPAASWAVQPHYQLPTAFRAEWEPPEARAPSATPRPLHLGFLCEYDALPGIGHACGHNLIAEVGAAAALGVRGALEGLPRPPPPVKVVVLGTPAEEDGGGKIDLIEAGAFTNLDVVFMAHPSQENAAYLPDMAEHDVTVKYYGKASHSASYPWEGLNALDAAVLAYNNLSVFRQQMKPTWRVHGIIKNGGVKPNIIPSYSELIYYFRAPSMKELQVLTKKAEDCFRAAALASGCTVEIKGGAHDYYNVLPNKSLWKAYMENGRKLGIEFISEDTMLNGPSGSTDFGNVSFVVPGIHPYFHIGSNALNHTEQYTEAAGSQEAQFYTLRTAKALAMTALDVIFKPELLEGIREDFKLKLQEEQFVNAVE
UniProt Q8TCU6, sequence (Q8TCU6 whole entry, looked up): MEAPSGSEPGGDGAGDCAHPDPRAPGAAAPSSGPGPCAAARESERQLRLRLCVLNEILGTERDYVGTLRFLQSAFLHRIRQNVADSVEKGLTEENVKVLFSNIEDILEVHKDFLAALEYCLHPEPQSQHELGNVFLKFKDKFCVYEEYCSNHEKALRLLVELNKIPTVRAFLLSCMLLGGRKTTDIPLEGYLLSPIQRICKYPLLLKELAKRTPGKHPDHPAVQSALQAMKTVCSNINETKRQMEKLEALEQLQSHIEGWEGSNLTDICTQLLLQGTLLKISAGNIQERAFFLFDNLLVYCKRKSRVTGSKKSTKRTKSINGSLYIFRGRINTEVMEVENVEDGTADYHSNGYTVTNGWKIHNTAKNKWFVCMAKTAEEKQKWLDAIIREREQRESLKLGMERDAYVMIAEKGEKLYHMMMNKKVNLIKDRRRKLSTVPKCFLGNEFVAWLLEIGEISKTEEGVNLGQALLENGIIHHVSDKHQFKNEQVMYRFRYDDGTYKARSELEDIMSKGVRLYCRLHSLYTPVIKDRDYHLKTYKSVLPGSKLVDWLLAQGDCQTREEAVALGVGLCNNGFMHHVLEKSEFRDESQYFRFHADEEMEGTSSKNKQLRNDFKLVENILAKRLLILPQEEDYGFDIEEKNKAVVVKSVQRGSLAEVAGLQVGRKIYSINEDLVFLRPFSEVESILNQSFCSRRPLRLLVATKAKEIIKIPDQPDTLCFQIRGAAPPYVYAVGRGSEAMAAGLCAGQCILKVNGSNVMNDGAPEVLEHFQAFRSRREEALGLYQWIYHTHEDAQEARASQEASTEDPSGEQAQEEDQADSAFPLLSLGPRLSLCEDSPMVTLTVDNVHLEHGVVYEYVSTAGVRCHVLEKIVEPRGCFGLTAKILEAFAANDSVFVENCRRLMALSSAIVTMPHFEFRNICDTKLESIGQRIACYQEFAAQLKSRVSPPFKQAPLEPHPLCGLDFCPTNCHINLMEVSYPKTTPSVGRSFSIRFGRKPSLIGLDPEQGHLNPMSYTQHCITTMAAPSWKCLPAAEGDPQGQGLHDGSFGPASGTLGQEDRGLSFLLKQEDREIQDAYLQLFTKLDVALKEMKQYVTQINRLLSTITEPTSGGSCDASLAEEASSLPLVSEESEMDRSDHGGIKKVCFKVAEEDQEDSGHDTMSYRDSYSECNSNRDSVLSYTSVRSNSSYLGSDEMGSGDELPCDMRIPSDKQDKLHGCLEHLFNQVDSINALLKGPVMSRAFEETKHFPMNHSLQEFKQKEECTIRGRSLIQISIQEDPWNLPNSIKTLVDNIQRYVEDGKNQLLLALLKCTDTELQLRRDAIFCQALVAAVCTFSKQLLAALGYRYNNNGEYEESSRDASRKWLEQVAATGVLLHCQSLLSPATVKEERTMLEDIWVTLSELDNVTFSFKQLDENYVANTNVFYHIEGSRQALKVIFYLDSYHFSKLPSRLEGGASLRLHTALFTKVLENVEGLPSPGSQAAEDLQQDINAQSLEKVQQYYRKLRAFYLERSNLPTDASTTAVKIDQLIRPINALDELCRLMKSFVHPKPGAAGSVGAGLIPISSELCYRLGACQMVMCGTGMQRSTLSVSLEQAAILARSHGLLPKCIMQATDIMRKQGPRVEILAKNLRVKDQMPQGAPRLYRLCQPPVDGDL
UniProt Q15181, sequence (Q15181 whole entry, looked up): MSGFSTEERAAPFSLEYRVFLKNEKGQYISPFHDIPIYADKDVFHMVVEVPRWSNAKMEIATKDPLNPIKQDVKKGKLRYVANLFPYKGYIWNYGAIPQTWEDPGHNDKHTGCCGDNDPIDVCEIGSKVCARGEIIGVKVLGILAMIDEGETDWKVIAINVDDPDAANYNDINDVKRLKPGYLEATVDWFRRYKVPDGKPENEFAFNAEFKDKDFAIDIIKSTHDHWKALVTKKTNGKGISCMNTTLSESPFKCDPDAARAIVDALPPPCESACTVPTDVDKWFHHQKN
UniProt P53609, sequence (P53609 whole entry, looked up): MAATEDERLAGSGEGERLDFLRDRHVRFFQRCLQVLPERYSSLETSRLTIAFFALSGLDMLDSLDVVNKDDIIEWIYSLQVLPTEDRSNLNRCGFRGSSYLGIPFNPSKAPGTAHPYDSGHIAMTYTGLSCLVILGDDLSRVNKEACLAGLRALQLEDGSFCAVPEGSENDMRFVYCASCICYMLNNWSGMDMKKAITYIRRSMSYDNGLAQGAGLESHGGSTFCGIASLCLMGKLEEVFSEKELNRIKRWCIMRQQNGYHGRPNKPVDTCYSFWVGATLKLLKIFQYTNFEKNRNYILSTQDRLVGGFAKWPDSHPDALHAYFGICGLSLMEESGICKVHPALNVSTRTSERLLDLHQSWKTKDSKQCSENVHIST
UniProt Q96BK5, sequence (Q96BK5 whole entry, looked up): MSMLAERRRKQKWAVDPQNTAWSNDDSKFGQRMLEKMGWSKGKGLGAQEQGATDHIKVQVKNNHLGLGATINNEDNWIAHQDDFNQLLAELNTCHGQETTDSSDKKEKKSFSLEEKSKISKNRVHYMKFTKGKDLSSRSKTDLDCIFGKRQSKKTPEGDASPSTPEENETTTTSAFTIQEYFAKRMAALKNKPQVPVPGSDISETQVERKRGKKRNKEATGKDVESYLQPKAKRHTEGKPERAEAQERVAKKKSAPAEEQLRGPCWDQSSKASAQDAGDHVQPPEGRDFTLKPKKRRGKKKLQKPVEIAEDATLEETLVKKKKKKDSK

For “PLXNB2_O15031_1504+1506_GQPCSCWPRPDSVVLEWRPGSTAQILSDLDLTSQR (UniProt O15031)”, the “probe-labelled cysteine peptide fold change” value reads like this: (10 µM) -0.0809; (50 µM) -0.762.
On the same counts, the results for “PATZ1_Q9HBE1_610_KYPCPECGSFFR (UniProt Q9HBE1)” are 0.149 and 0.151.
For “PPP2R2D_Q66LE6_245_SFNIVDIKPANMEELTEVITAAEFHPHQCNVFVYSSSK (UniProt Q66LE6)”, in that order: -0.00789 and -0.502.
On the same counts, the results for “PFN1_P07737_128_KCYEMASHLRR (UniProt P07737)” are -0.531 and -0.695.
For the target “PELP1_Q8IZL8_71_SAPHLPGLMCLLR (UniProt Q8IZL8)”, the “probe-labelled cysteine peptide fold change” value is -1.13 (10 µM) and -0.883 (50 µM).
On the same counts, the results for “POLE_Q07864_600_HALEEEEKVPVEQVTNFEEVCDEIK (UniProt Q07864)” are -0.247 and -1.05.
On the same counts, the results for “PECAM1_P16284_109_CTVIVNNK (UniProt P16284)” are 0.0288 and 0.348.
On the same counts, the results for “PLEKHF2_Q9H8W4_219_ICDFCYDLLSAGDMATCQPAR (UniProt Q9H8W4)” are -0.498 and -0.228.
Consider “PPP2R5A_Q15172_72_DATSNEQQELFCQK (UniProt Q15172)”, for which the “probe-labelled cysteine peptide fold change” value (10 µM) was determined as 0.0287 and the “probe-labelled cysteine peptide fold change” value (50 µM) was -0.096.
On the same counts, the results for “PKN3_Q6P5Z2_131_QGAENMTHTCASGTPK (UniProt Q6P5Z2)” are -0.00333 and -0.199.
For “PHGDH_O43175_18_VLISDSLDPCCR (UniProt O43175)”, in that order: -0.444 and -0.677.
On the same counts, the results for “PPA1_Q15181_114_HTGCCGDNDPIDVCEIGSK (UniProt Q15181)” are 0.105 and 0.181.
In the case of “PLBD2_Q8NHP8_492_YNDFLHDPLSLCK (UniProt Q8NHP8)”, the “probe-labelled cysteine peptide fold change” value is 0.0964 (10 µM) and -0.267 (50 µM).
For “PDSS2_Q86YH6_71_CLLSDELSNIAMQVR (UniProt Q86YH6)”, in that order: -0.424 and -2.09.
As for “PCID2_Q5JVF3_152_VCASDTR (UniProt Q5JVF3)”, the “probe-labelled cysteine peptide fold change” value runs as follows: (10 µM) 0.19; (50 µM) 0.0189.
On the same counts, the results for “PPP1CC_P36873_140_IYGFYDECKR<|>PPP1CA_P62140_140_IYGFYDECKR (UniProt P62140+P36873)” are 0.0922 and 0.0296.
On the same counts, the results for “PDIA4_P13667_555_DVLIEFYAPWCGHCK<|>PDIA3_P30101_406_DVLIEFYAPWCGHCK (UniProt P30101+P13667)” are -0.287 and -1.09.
On the same counts, the results for “PCCB_P05166_291_DFFNYLPLSSQDPAPVRECHDPSDR (UniProt P05166)” are -0.474 and -0.454.
In the case of “PML_P29590_479+484_CSQTQCPR (UniProt P29590)”, the “probe-labelled cysteine peptide fold change” value (10 µM) is -0.494 and the “probe-labelled cysteine peptide fold change” value (50 µM) was -1.17.
For “PHKA1_P46020_238_GGPQSVIHVLADEVQHCQSILNSLLPR (UniProt P46020)”, in that order: 0.143 and -0.161.
On the same counts, the results for “PLCG2_P16885_791_SDELSFCR (UniProt P16885)” are -0.0321 and -0.0713.
As to “PLXNB2_O15031_1149_TLTETDLYCEPPEVQPPPK (UniProt O15031)”, the “probe-labelled cysteine peptide fold change” value is -0.174 (10 µM) and -0.00622 (50 µM).
For “PM20D2_Q8IYS1_14_MRPGGERPVEGGACNGR (UniProt Q8IYS1)”, in that order: -0.16 and -0.608.
For “PCCA_P05165_398_INGWAVECR (UniProt P05165)”, the “probe-labelled cysteine peptide fold change” value reads like this: (10 µM) 0.181; (50 µM) 0.357.
On the same counts, the results for “PPP4C_P60510_130_QITQVYGFYDECLRK<|>PPP2CB_P62714_133_QITQVYGFYDECLRK<|>PPP2CA_P67775_133_QITQVYGFYDECLRK (UniProt P67775+P62714+P60510)” are 0.0312 and -0.109.
On the same counts, the results for “PCBP2_Q15366_158_AITIAGIPQSIIECVK (UniProt Q15366)” are 0.149 and -0.0185.
For “POLR2K_P53803_22_QQPMIYICGECHTENEIK (UniProt P53803)”, the “probe-labelled cysteine peptide fold change” value reads like this: (10 µM) -0.0834; (50 µM) -0.286.
For “PDLIM4_P50479_258_CGHGIVGTIVK (UniProt P50479)”, in that order: -0.0847 and -0.546.
On the same counts, the results for “PGGT1B_P53609_162_ALQLEDGSFCAVPEGSENDMR (UniProt P53609)” are -0.0186 and -0.573.
On the same counts, the results for “PLCB3_Q01970_360_CVELDVWK (UniProt Q01970)” are 0.0505 and -0.317.
With “PPWD1_Q96BP3_287_AYPTSVCFSPDGK (UniProt Q96BP3)”, the “probe-labelled cysteine peptide fold change” value reads like this: (10 µM) 0.0829; (50 µM) 0.156.
On the same counts, the results for “PINX1_Q96BK5_94_NNHLGLGATINNEDNWIAHQDDFNQLLAELNTCHGQETTDSSDKK (UniProt Q96BK5)” are 0.15 and 0.124.
As to “PREX1_Q8TCU6_1173_DSYSECNSNR (UniProt Q8TCU6)”, the “probe-labelled cysteine peptide fold change” value turned out to be 0.634 (10 µM) and 1.39 (50 µM).
“PDIA6_Q15084_291_RTCEEHQLCVVAVLPHILDTGAAGR (UniProt Q15084)”: the “probe-labelled cysteine peptide fold change” value runs as follows: (10 µM) 0.0625; (50 µM) -0.132.
On the same counts, the results for “PML_P29590_140+143_ESADFWCFECEQLLCAK (UniProt P29590)” are 0.0944 and -0.116.

Values taken from the supplement of paper PMC12067093, “Discovery and optimisation of a covalent ligand for TRIM25 and its application to targeted protein ubiquitination” (Chemical Science, 2025).
